Most compounds without a hit are left out; they make up all but 1.5% or so of the library.
eLon inh – inhibitors of E. coli Lon protease | P0A9M0 | 360,000 tested, 0.42% active | AID 602123 | purified E. coli Lon protease, fluorescence polarization | inhibition, % at 7.94 µM; in the data active means inhibition above about 13%, passing the limit was not always enough;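 further: 0% = enzyme with probe and DMSO and 100% = no enzyme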
MCL1-BIM inh – disrupts human MCL1 binding to BIM-BH3 peptide. Q07820. GST-MCL1 / FITC-Bim-BH3 fluorescence polarization. inhibition, % at 10.9 µM. 320,000 tested, 0.68% active;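 active means inhibition above the mean inhibition of all tested compounds plus 3 SD, set per campaign, cut at about 40% in these data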;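 further: 0% = DMSO wells and 100% = unlabeled Bim-BH3 peptide control; higher means more loss of mP so more displacement of Bim peptide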
Target sequence (Q07820 whole entry, looked up): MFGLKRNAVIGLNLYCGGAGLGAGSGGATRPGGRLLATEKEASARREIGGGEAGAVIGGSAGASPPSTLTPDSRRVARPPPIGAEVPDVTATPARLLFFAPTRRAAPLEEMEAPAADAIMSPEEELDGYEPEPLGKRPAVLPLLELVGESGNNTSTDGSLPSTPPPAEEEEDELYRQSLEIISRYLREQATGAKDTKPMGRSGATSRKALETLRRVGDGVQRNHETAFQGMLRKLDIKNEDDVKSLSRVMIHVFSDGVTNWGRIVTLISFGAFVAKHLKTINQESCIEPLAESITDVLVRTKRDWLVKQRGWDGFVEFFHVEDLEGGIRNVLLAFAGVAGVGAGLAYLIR
EBV gp42 block – EBV gp42 inhibition. Q1HVG2. Fluorescence polarization binding assay, mP read-out. inhibition, % (tested at 21.74 µM). 220,000 tested, 0.42% active. AID 1085; in the data active means inhibition above about 50%
Bcl-xL primary – blocks human Bcl-xL binding to Bim BH3 peptide | inhibition, % at 10.9 µM | Q07817 | 320,000 tested, 0.7% active | GST-Bcl-xL / FITC-Bim BH3 peptide fluorescence polarization;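 active means inhibition above the mean of all tested compounds plus 3 SD, cutoff set per campaign, cut at about 30% in these data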;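 further: 0% = DMSO wells and 100% = unlabeled Bim-BH3 peptide competitor; inhibitors lower millipolarization by displacing the labeled peptide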
Target sequence (Q07817 whole entry, looked up): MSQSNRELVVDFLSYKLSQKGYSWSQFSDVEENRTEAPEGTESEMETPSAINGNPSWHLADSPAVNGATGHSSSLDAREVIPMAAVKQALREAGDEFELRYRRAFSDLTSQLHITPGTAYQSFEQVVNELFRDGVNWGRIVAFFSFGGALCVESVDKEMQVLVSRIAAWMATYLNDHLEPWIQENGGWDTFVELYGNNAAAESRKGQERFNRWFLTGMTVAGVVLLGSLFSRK
GLD-1 RNA inh – GLD-1-TGE RNA interaction inhibition (C. elegans). Q17339. purified GLD-1 + fluorescein TGE RNA, fluorescence polarization. inhibition, % at 5.96 µM. 320,000 tested, 0.44% active;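 active means percent inhibition above a per-plate cutoff, the plate mean of test compounds plus 3 SD, cut at about 30% in these data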;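 further: 0% = DMSO wells with GLD-1 and probe and 100% = wells lacking GLD-1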
MEX-5 binding – C. elegans MEX-5 TCR-2 RNA binding activity; Q9XUB2; MEX-5/FITC-TCR2 RNA binding, fluorescence polarization; hits give low values; activity score (negative = inhibition of binding), % at 10 µM; 300,000 tested, 0.38% active;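 active means inhibition past about -25% in most replicates, and total fluorescence under double the plate's negative control median, limit read from the data; inconclusive means replicates evenly split on the limit, or fluorescence at least double controls; inactive means too little inhibition in most replicates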;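 further: 0% = DMSO and -100% = 5 µM competing unlabeled TCR2 RNA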
BCLXL inh confirm – Bcl-xL (human) inhibition, MCL1 counter-screen confirmation; shares compounds with MCL1-BIM inh; GST-Bcl-xL / FITC-Bim BH3 peptide FP binding; inhibition, % at 10.9 µM; 1,700 tested, 54% active;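 active means inhibition above a cutoff equal to the mean inhibition of all tested compounds plus 3 SD, cut at about 30% in these data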;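 further: 0% = DMSO wells and 100% = unlabeled Bim BH3 control peptide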
MCL1 inh confirm – confirmation of human MCL1 and BIM-BH3 interaction inhibitors | shares compounds with MCL1-BIM inh | GST-MCL1 / FITC-Bim-BH3 fluorescence polarization | inhibition, % at 10.9 µM | 1,700 tested, 61% active | AID 2168;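 active means inhibition above the average of all tested compounds plus 3 SD, cut at about 40% in these data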;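 further: 0% = DMSO wells and 100% = unlabeled Bim-BH3 control peptide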
* = called active by the depositor; ? = inconclusive; nt = not tested or not shown; + = active, no number.

SMILES	eLon inh	MCL1-BIM inh	EBV gp42 block	Bcl-xL primary	GLD-1 RNA inh	MEX-5 binding	BCLXL inh confirm	MCL1 inh confirm
O=C(NC(=S)Nc1cccc2c(O)cccc12)c1ccccc1[N+](=O)[O-]	4	48*	nt	31*	-2	-3	27	27
Cc1ccc(C(=O)Nc2nnc(CC(=O)N/N=C/c3ccncc3)s2)cc1	6	-1	2	1	-5	1	nt	nt
CC1CCN(c2ccc3c(c2)S(=O)(=O)c2cccc(C(=O)NCc4cccc(F)c4)c2C3=O)CC1	-86	68*	nt	27	162*	nt	-28	-52
N#C/C(=C\c1ccco1)c1nc2ccccc2s1	-54	75*	1	79*	55*	-10	15	16
CCCCCC(=O)Nc1ccccc1N1CCN(c2ccccc2)CC1	-5	6	-21	0	-1	1	nt	nt
COC(=O)Nc1ccc(S(=O)(=O)Nc2cnc3ccccc3n2)cc1	5	7	-5	8	-1	1	nt	nt
CN1CCN(NC(=S)Nc2ccccc2)CC1	-3	3	-19	0	-1	3	nt	nt
CCc1ccc2[nH]c(C(=O)Nc3ccc(F)cc3Br)cc2c1	-3	4	nt	7	1	1	nt	nt
Cc1cccc(NC(=O)CNC(=O)c2cccc(-n3cccc3)c2)c1C	-12	49*	nt	7	-7	-1	7	57*
COc1ccc(NC(=O)c2c3c(nc4ccccc24)CCC3)cc1S(=O)(=O)N1CCOCC1	-1	50*	37	10	4	-7	15	45*
CCCCN(C(=O)CNC(=O)c1cccs1)C(C(=O)NC1CCCC1)c1ccncc1 (stereo not given)	-1	-6	-6	0	-2	1	nt	nt
CCOC(=O)C1=C(C)N=c2s/c(=C\c3ccc(C(=O)O)cc3)c(=O)n2C1c1ccc(OC)cc1OC (stereo not given)	-6	1	nt	-1	2	-5	nt	nt
Cc1ccc(CNC(=O)c2cc(S(=O)(=O)N3CCCC3)cn2C)cc1	3	4	nt	-2	4	-1	nt	nt
Nc1ccc(-c2c3ccc(=O)cc-3oc3cc(O)ccc23)c(C(=O)O)c1	-255	78*	nt	86*	16	nt	77*	76*
COc1ccc(NC(=O)/C=C/c2ccco2)cn1	-2	16	8	12	10	-4	nt	nt
CC(C)(C)OC(=O)N1CC=C2C(C#N)=C(N)C(C#N)(C#N)[C@H](c3cccnc3)[C@H]2C1	-14	67*	-3	53*	37*	-28*	45*	47*
Cc1c(Br)c(=O)oc2c(Br)c(O)c(O)cc12	-9	68*	-10	24	6	-11	36*	84*
Cc1ccc(Cl)cc1NC(=O)c1ccccc1OCC(=O)N1CCOCC1	5	63*	nt	-4	7	0	7	13
CC(NS(=O)(=O)OCC(Cl)(Cl)Cl)c1ccc(C(C)(C)C)cc1 (stereo not given)	5	0	nt	3	14	-1	nt	nt
Cc1cc(N)ccc1-n1c(C)ccc1C	-12	13	-4	11	4	1	nt	nt
COc1ccc(NC(=O)CSc2nc3nc(C)cc(C)c3c(=O)[nH]2)cc1	-2	55*	nt	35*	16	2	2	3
O=C(CN1c2ccccc2Sc2ccccc21)NNC(=S)Nc1ccc(Cl)cc1	3	6	-13	10	4	-1	nt	nt
COc1ccc(-c2cc(C(=O)OCC(=O)c3c(N)n(C)c(=O)n(C)c3=O)c3ccccc3n2)cc1	-9	3	-21	0	-1	-4	nt	nt
O=C(O)C(S)C(S)C(=O)O (stereo not given)	-7	84*	nt	28	9	-21	38*	86*
O=C(COC(=O)c1cn(-c2ccccc2)nc1-c1ccc(F)cc1)Nc1ncc(Cl)cc1Cl	2	11	-12	12	-10	-4	nt	nt
SMILES	eLon inh	MCL1-BIM inh	EBV gp42 block	Bcl-xL primary	GLD-1 RNA inh	MEX-5 binding	BCLXL inh confirm	MCL1 inh confirm
COc1ccc(NC(=O)CCl)cn1	nt	111*	71*	105*	82*	-60*	84*	115*
O=C(CN1CCOCC1)NNC(=S)Nc1ccc(Cl)cc1	-11	55*	-17	-1	-7	-2	15	20
COCCCNC(=O)c1ccc2c3c(onc13)-c1ccccc1C2=O	2	+	184*	+	197*	-79*	+	+
CCOc1ccc(Br)cc1S(=O)(=O)NC(=O)c1ccccc1	2	5	-5	3	3	?	nt	nt
O=C(CN1CCSC1=O)N1CCN(S(=O)(=O)c2ccccc2)CC1	1	55*	nt	6	3	nt	5	11
CC(OC(=O)/C=C/c1ccccc1)C(=O)Nc1ccc2c(c1)OCCO2 (stereo not given)	5	0	nt	-1	0	nt	nt	nt
Cc1ccnc(NC(=O)c2cccc(S(=O)(=O)Nc3ccc(C)cc3C)c2)c1	5	nt	nt	nt	8	nt	nt	nt
CCC1=NNc2cccc3c(OC)ccc1c23	nt	126*	-1	116*	11	-1	45*	38
CN(C)c1ccc(/C=C2/NC(=O)NC2=O)cc1	-22	-25	-59	-7	-37	0	nt	nt
Cc1ccccc1NC(=O)/C(=C/c1cccs1)NC(=O)c1ccco1	-6	0	15	5	-2	1	nt	nt
Cc1ccccc1CCNC(=O)C1CCC(=O)N(C2CCCCCC2)C1 (stereo not given)	1	9	nt	2	-2	-1	nt	nt
CCCN1CCC2(CC1)C(C#N)=C(N)Oc1c2sc2nc(C)cc(C)c12	-37	70*	-17	69*	30	-1	45*	46*
O=S(=O)(c1ccc(SCc2ccccc2)nc1)N1CCCCC1	4	0	nt	1	-1	nt	nt	nt
NC1=NC(=O)/C(=C/c2ccc(-c3ccc(S(N)(=O)=O)cc3)o2)S1	-32	50*	nt	24	5	-40*	41*	39
Cn1c(=O)oc2cc(S(=O)(=O)NCCc3ccccc3)ccc21	4	7	-1	9	5	-1	nt	nt
Cn1c(N)c(C(=O)CSc2nc(C3CC3)n(-c3ccccc3)n2)c(=O)[nH]c1=O	1	69*	nt	10	-4	nt	-12	-14

Screening results: PubChem, several laboratories
